# Sampled rows, rich in hits. Any-hit rate of the full collection: about 2.7%.
# NadD inh – inhibitors of S. aureus NadD, primary screen, biochemical, colorimetric, uHTS; purified NadD enzyme, colorimetric absorbance read-out; inhibition, % at 20 µM; actives 0.78% (n = 360,000); in the data active = inhibition above about 26%
# H9c2 TAG inh – inhibitors of triacylglycerol accumulation, primary screen, cell-based, uHTS, fluorescence, H9c2; H9c2 cells, Nile Red lipid (TAG) fluorescence; cells loaded with 200 µM oleic acid; inhibition, % at 12.5 µM; actives 0.66% (n = 230,000); AID 651582, 2012;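 active = pattern-corrected inhibition of lipid staining of at least 50% with the nuclear-stain viability signal not falling by more than 50%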
# aDG glyco act – activators of alpha-DG glycosylation, primary screen, uHTS, Pro5-aDG cells, AlphaScreen; alpha-DG glycosylation AlphaScreen (IIH6); 0% Pro5, 100% B10-LARGE cell signal; activation, % at 10 µM; actives 0.22% (n = 360,000); AID 624168, 2012;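 active = activation of at least 8% versus controls, or a plate z-score of at least 8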;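 note: Pro5 are CHO cells carrying HIG-tagged alpha-DG that lacks glycosylation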
# MPTP block – mitochondrial permeability transition pore inhibitors, primary screen, biochemical, isolated mouse mitochondria, absorbance; Ca2+ swelling absorbance, 30 min; inhibition, % at 10 µM; actives 1.4% (n = 360,000); AID 602449, 2012;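 active = inhibition of 50% or more, scaled per plate between neutral and stimulator controls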
# MPTP counter – fluorescence retest of MPTP screen hits in isolated mitochondria, single concentration | membrane potential, Rhodamine 123 fluorescence | shares compounds with MPTP block | AID 624504, 2012 | actives 78% (n = 5,000) | inhibition, % at 10 µM; in the data active = inhibition above about 22%
# MPTP abs DR – mitochondrial permeability transition pore inhibitors, dose response, biochemical, absorbance, uHTS hits; shares compounds with MPTP block; isolated mitochondria swelling; IC50, µM; actives 58% (n = 780); in the data active = IC50 below about 20 µM
# MPTP counter DR – fluorescent counter-screen in isolated mitochondria, dose response, counter-screen for MPTP inhibitor project, biochemical, fluorescence, uHTS hits | IC50, µM | actives 49% (n = 780) | isolated mitochondria counterscreen, fluorescence read-out | shares compounds with MPTP block; in the data active = IC50 below about 80 µM
# Numbers stand for hits; . = inactive; / = no result shown; + = active, no number.
SMILES,NadD inh,H9c2 TAG inh,aDG glyco act,MPTP block,MPTP counter,others
Cc1c(N2C(=O)c3ccccc3C2=O)c(=O)n(-c2ccccc2)n1C,.,.,.,.,/,
CC(C)C(=O)N1CCC(CN=CC2=C(O)CC(C)(C)CC2=O)CC1,.,.,.,69,113,
CC(C)(C)S(=O)(=O)/C(C#N)=N/Nc1ccc(Cl)cc1,.,.,.,91.7,87.4,
CC(C)C[C@H]1CN=C(Nc2ccccc2)N1CC1CCCCCC1,.,.,.,.,/,
CCCn1c(SCC(=O)Nc2nc3c(s2)CCCC3)nc2c1c(=O)n(C)c(=O)n2C,.,/,.,84.6,32.6,
C[C@H]1CN([C@@H](C)CO)C(=O)c2cccc(NC(=O)Nc3ccc(C(F)(F)F)cc3)c2O[C@@H]1CN(C)S(=O)(=O)c1ccccc1,.,.,.,.,/,
Cc1ccc(NS(=O)(=O)c2cc([N+](=O)[O-])ccc2NNC(=S)Nc2cccc(Cl)c2)c(C)c1,46,.,.,86,.,
CCN(CC)C(=O)C(c1ccccc1)S(=O)(=O)N1CCOCC1 (configuration not stated),.,.,.,.,/,
O=C(CSc1cccc[n+]1[O-])Nc1cc([N+](=O)[O-])ccc1Cl,.,.,.,.,/,
CCOc1ccc(OCC)c(NC(=O)C2CCN(S(=O)(=O)c3ccc4c(c3)CC(C)N4C(C)=O)CC2)c1 (configuration not stated),.,/,.,.,/,
CC(=O)NC(c1cccc([N+](=O)[O-])c1)c1ccc2cccnc2c1O (configuration not stated),.,/,.,.,/,
O=C(N/N=C/c1cc(Cl)cc([N+](=O)[O-])c1O)NC12CC3CC(CC(C3)C1)C2,40,/,.,84,.,
Fc1ccccc1NC(=S)Nc1ccc(Br)cc1,.,/,.,97,95,
N#C/C(=C\c1ccc(Sc2ccccc2)o1)c1nc2ccccc2[nH]1,.,/,.,94,68,
COc1ccc2sc(N(CCCN(C)C)C(=O)c3ccc(S(=O)(=O)N4CCCc5ccccc54)cc3)nc2c1,.,.,.,86.4,.,
O=C(COC(=O)Cc1ccc(Cl)cc1)Nc1ccc(OC(F)F)cc1,.,/,.,.,/,
CC(C)(C)CC(C)(C)NCC(O)COc1ccc2c(c1)CCC2 (configuration not stated),.,.,.,95,.,MPTP abs DR=4.2;MPTP counter DR=48
O=C1NC(=O)C([N+](=O)[O-])=C(O)C1=O,.,.,.,.,/,
CN1C(=O)/C(=C\c2cc(N=Nc3ccccc3)ccc2O)SC1=S,.,/,.,100.2,76.1,
CCN(CC)C(=O)CSC(Nc1ccc(F)cc1)=C(C#N)C#N,.,.,.,.,/,
COC(=O)Cc1cc(=O)n2[nH]c(C)cc2n1,.,.,.,+,.,MPTP abs DR=.;MPTP counter DR=.
Nc1cc(S(=O)(=O)Nc2ccc(Cl)cc2)ccc1N1CCOCC1,.,.,.,91,55,
Cn1nc(C(C)(C)C)cc1C(=O)NCc1cc(F)cc2c1OCOC2,.,.,.,92.3,83.9,
CC[C@H](C)[C@@H](C(=O)NCCCCCCCCCCC(=O)N1CCN(C(=O)OC(C)(C)C)CC1)n1cc(CCCCCNC(=O)OC(C)(C)C)nn1,.,.,.,86.8,22.1,
CC12CCC(O)CC1=CCC1C2CCC2(C)C(c3ccn[nH]3)CCC12 (configuration not stated),.,.,.,57,88,
SMILES,NadD inh,H9c2 TAG inh,aDG glyco act,MPTP block,MPTP counter,others
O=C(Nc1ccc2c(c1)[C@H]1C[C@@H](CC(=O)N3CCOCC3)O[C@@H](CO)[C@H]1O2)C1CCOCC1,.,.,.,.,/,
COc1cccc(C(C(=O)NCc2ccccc2)N2CCN(C(=O)C3CCCO3)CC2)c1OC (configuration not stated),/,/,.,.,/,
CCN(CC)S(=O)(=O)c1cc([N+](=O)[O-])ccc1NNC(=O)Nc1ccc(Cl)c(Cl)c1,.,.,.,101.6,76.0,
O=C(O)CCC(=O)N1N=C(c2ccc(Br)cc2)CC1c1cccs1 (configuration not stated),.,.,.,81.3,.,MPTP abs DR=.;MPTP counter DR=.
CC(=O)N1CCN(C(=O)COC(=O)COc2c(C)cc(C)cc2C)CC1,.,.,.,.,/,
Nc1ccc(S(=O)(=O)NC2(C(F)(F)F)NC(=O)N(c3ccccc3F)C2=O)cc1 (configuration not stated),.,/,.,.,/,
COc1ccc(NS(=O)(=O)c2ccc(N3CCCC3)c(N)c2)cc1,.,/,.,78,84,
CCOC(=O)c1sc(-c2ccccc2)cc1NC(=O)Nc1ccc([N+](=O)[O-])cc1,.,/,.,87,.,MPTP abs DR=.;MPTP counter DR=<2.5
COc1cc(C(O)c2nc(-c3ccc(N(C)C)cc3)cs2)ccc1F (configuration not stated),.,.,.,63.9,65.7,
N#Cc1ccccc1OCC(=O)N1CCN(S(=O)(=O)c2ccc(Cl)cc2)CC1,.,.,.,.,/,
CC(c1ccco1)N(C(=O)c1ccccc1NS(=O)(=O)c1cccc([N+](=O)[O-])c1)c1ccccn1 (configuration not stated),.,.,.,51.1,78.2,
O=C(CSc1ccc(Cl)cc1)Nc1ccccc1,.,.,.,.,/,
Cc1cc(Nc2cccc([N+](=O)[O-])c2)n2c(nc3ccccc32)c1C#N,.,/,.,67,93,
NC1=NC[C@@H](Cc2ccc(O)cc2)N1CCCCC1CCCCC1,.,.,.,60,.,MPTP abs DR=9.6;MPTP counter DR=24
CNC[C@@H](Cc1ccccc1)NC[C@@H](CC1CCCCC1)NCCCc1ccccc1,.,.,.,71.9,.,
CCCc1cc(=O)oc2cc(OCC(=O)NC3CC(C)(C)NC(C)(C)C3)ccc12,.,/,.,.,/,
COc1cccc(NC(=O)CCN2C(=O)C3CC=CCC3C2=O)c1 (configuration not stated),.,/,.,.,/,
CC(=O)NC(Cc1ccccc1F)C(=O)NC1CCN(C(=O)NCc2ccccc2)CC1 (configuration not stated),.,/,.,.,/,
OC(c1cccc(OCc2ccccc2)c1)c1nnc(-c2ccccc2)o1 (configuration not stated),.,.,.,104,96,
CCCCNC(=O)C1c2ccccc2OCC(=O)N1Cc1cccnc1 (configuration not stated),.,/,.,.,/,
Cc1cccc(OCC(=O)Nc2ccncc2)c1C,.,/,.,82,87,
CCn1nnnc1-c1ccc(OC)c(S(=O)(=O)Nc2ccccc2OC)c1,.,.,.,.,/,
Cc1cccc(Nc2c3c(nc4ccccc24)CCC3)c1,.,.,.,77.6,74.5,
C(=N/n1c2ccccc2c2ccccc21)/c1ccco1,.,.,.,.,/,
C=CCOC(=O)C1=C(C)NC(SCC(=O)Nc2ccc(C)c(Cl)c2)=C(C#N)C1c1ccco1 (configuration not stated),.,.,.,71.8,76.8,
CCCOc1ccc(C(=O)Nc2ccc(C)cc2[N+](=O)[O-])cc1,.,/,.,.,/,
O=S(=O)(c1ccccc1)N1CCN(C(=S)Nc2ccc(F)cc2)CC1,.,/,.,.,/,
O=C(Nc1ccc(Cl)c(Cl)c1)Nc1nnc(CC2=CCCCC2)s1,.,/,.,89.2,.,MPTP abs DR=3.48;MPTP counter DR=<2.5
CCc1ccc(NC(=O)CSc2nc3ncc(Br)cc3[nH]2)cc1,.,/,.,54,88,

# Bioassay records from PubChem BioAssay.
